Shown are actives, neighbours in structure and some others; about 12% of the full set was active somewhere.
CHX counter = affects cycloheximide protein synthesis inhibition readout, counter-screen | cell reporter, cycloheximide protein synthesis inhibition counterscreen | max response, % | 12% of 300,000 active | AID 2314; in the data active = max response mostly above about 13%, no sharp cut-off; inactive = mostly below about 14%; also: read at 38.3 µM for the half of the compounds with a filed dose; 0% is about no effect
NS1 function inh = influenza NS1 inhibition | Potency, µM (highest dose often 46.1 µM), without a hit: at the top dose activity, positive = more growth | 0.4% of 270,000 active; also: potency is read from the fitted curve at half-maximal effect; actives are rising curves; nearly all actives have a fitted effect of over 50% in size
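Growth recovery, yeast-based: influenza A NS1 expressed in S. cerevisiae causes slow growth, and suppressors are detected by OD600. The parent strain without NS1 is used as positive control.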
Shiga inhibitor = inhibitors of Shiga toxin in Vero cells; Vero cells, Shiga toxin protein synthesis inhibition reporter; inhibition, % at 38.7 µM; 9.2% of 290,000 active; AID 2315; in the data active = inhibition mostly above about 28%, no sharp cut-off; inactive = mostly below about 43%; also: 0% is about no effect
SARS PLpro yeast = blocks SARS-CoV papain-like protease in a yeast assay. S. cerevisiae expressing SARS-CoV PLpro, growth rescue. Potency, µM (highest dose often 32.9 µM), inactives show at the highest dose activity, positive = growth rescue, actives largely listed as activators. 0.19% of 330,000 active. AID 485353; also: potency is read from the fitted curve at half-maximal effect; 0% is about no effect; nearly all actives have a fitted effect of over 55% in size
The depositor's hits bear a star; u = inconclusive; x = no result given; + = active, no number. Unless noted, calls follow the shape of the full dose curve.

SMILES | CHX counter | NS1 function inh | Shiga inhibitor | SARS PLpro yeast
O=C(NCCSCc1c(F)cccc1Cl)Nc1ccccc1 | 31.7* | -36.4% | 75.0* | -3.7%
COCCn1c(C)cc(C2=NNC(=NC(C)(C)C)SC2)c1C | 10.0 | 10.4% | 4.4 | 2.5%
O=C(Oc1ccccc1)n1c(=S)oc2ccccc21 | 7.9 | 15.9% | 34.5 | -24.6%
CCOc1ccc(N2CC(C(=O)NCCN3C(=O)S/C(=C/c4cccnc4)C3=O)CC2=O)cc1 (centres undefined) | x | x | x | -4.2%
O=c1c2c3c(sc2nc(NCCO)n1Cc1ccco1)CCCCC3 | 14.2* | -16.5% | 18.9 | -14.9%
CC(C)c1ccc(NC(=O)CSc2nc3ccccc3nc2N2CCCC2)cc1 | 11.2 | u | 16.2* | u
CCn1cnc2c1c(=O)n(CC(=O)OC(C)C(N)=O)c(=O)n2Cc1ccccc1 (centres undefined) | 0.2 | -2.0% | 22.3 | -5.1%
CSc1cccc(NC(=O)c2ccc(CN3CCc4ccccc4C3)cc2)c1 | 12.8 | -52.6% | 22.1 | -3.8%
COc1cc(/C=c2\sc3n(c2=O)CCCN=3)ccc1O | 24.9* | -65.4% | 71.4 | -14.5%
Oc1[nH]c2ccc(Br)cc2c1N=Nc1ccc(F)cc1 | 14.2 | 5.2% | 45.0 | -1.7%
O=C(NCc1ccco1)c1cc(-c2cccs2)on1 | 55.4* | -5.5% | 121.2* | 2.2%
O=C(/C=C/c1ccc(OCc2cccc(Cl)c2)cc1)N1CCOCC1 | 23.6* | x | 45.0 | -3.2%
O=c1c2cc(Br)ccc2nc(-c2ccccc2)n1O | 11.3* | -96.0% | 14.9 | -8.2%
Cc1nn(C)c(C(=O)Nc2ccn(C34CC5CC(CC(C5)C3)C4)n2)c1[N+](=O)[O-] | -2.2 | -9.6% | -1.1 | 18.9%
COc1ccc2[nH]c(C(=O)O)c(NS(=O)(=O)c3ccc(C)cc3C)c2c1 | -5.1 | 19.4% | -3.1 | u
COc1ccc(NC(=O)c2noc3c2CCCCC3)cc1 | 41.9* | x | 82.6* | -4.0%
O=C(NC1CCCCC1)c1ccccc1-c1ccccc1 | 1.0 | -5.5% | -2.7 | -7.7%
Cc1ccc(N2C(=O)CS/C2=N\C(=S)Nc2ccccc2)cc1 | 17.9 | 17.2% | 50.9 | 0.5%
COc1ccccc1C(=O)N1CCN(C(=O)c2oc3ccc(C)cc3c2C)CC1 | 5.0 | -24.9% | 37.0 | 6.2%
COCCn1c(C)cc(C2=NNC(=Nc3ccc(OC)cc3)SC2)c1C | 9.7 | u | 19.9 | -6.2%
Cc1cccc(C(=O)NCC(=O)OCC(=O)c2cc(C)n(CC3CCCO3)c2C)c1 (centres undefined) | 47.7* | x | 88.7* | -0.3%
COc1cccc(-c2cc(C(=O)N3CCN(c4ccc(F)cc4)CC3)no2)c1 | -2.0 | 3.2% | -17.0 | 1.1%
Cc1ccc(C)n1-c1ccc(-c2ccnc(N)n2)cc1 | 24.3* | x | 28.3 | 4.3%
O=C(Nc1ccc(Nc2ccccc2)cc1)Nc1ccccc1Cl | 41.4* | -51.2% | 96.9* | -6.0%
O=C(CNC(=O)N1CC(=O)Nc2ccccc21)NCc1cccc(Cl)c1 | 1.4 | 9.9% | -9.4 | -2.2%
SMILES | CHX counter | NS1 function inh | Shiga inhibitor | SARS PLpro yeast
Nn1c(SCc2ccccc2)nnc1-c1ccco1 | 9.3* | -21.0% | 1.7 | 0.4%
CC1=[N+](CC(=O)c2ccccc2)CCn2cccc21 | 33.7* | 7.3% | 58.4* | 0.5%
O=C(/C=C/c1ccc([N+](=O)[O-])cc1)NNC(=O)C1CC1 | 4.6 | x | -12.8 | -5.8%
CCCC(C)c1nnc(NC(=O)C(=O)OCC)s1 (centres undefined) | 7.7 | 1.4% | 46.2 | 0.4%
CCOc1ccccc1NS(=O)(=O)c1cccs1 | -2.9 | -4.8% | 1.0 | 1.2%
O=S(=O)(Nc1ccccc1)c1ccc(-c2csnn2)cc1 | -3.2 | 0.9% | 11.0 | 0.5%
Cc1cc(C(=O)CCC(=O)Nc2ncccc2C)c(C)s1 | x | x | x | -2.4%
CCCS(=O)(=O)c1c(S(=O)(=O)CCC)c2c(C)cccn2c1C(=O)N/N=C/c1cc(O)cc(O)c1 | -0.4 | 12.1% | 8.4 | 14.3%
CC(=O)Nc1ccc(S(=O)(=O)N(C)c2ccc(O)cc2)cc1 | 4.5 | u | -4.1 | 12.8%
O=C(/C=C/c1ccccc1Cl)Nc1cccnc1 | 60.4* | -89.0% | 79.8* | -11.4%
CC1Cc2ccccc2N1C(=O)COc1ccc2c(c1)OCO2 (centres undefined) | 34.2* | x | 74.3* | -9.1%
C=CCn1c(O)c(/C(C)=N/N2CCCCC2)c(=O)[nH]c1=O | 38.3 | -1.4% | 75.2* | -3.1%
COCCn1c(SCC(=O)NC2CC2)nc2ccccc21 | x | x | x | -2.2%
Oc1ccc(Cl)cc1N=Nc1ccccc1 | 26.6* | 3.3% | 36.8 | -3.1%
Cc1cc(C)nc(Nc2nc3ccccc3s2)n1 | 39.3* | x | 59.1* | -7.2%
CCN(CC)S(=O)(=O)c1ccc(C(=O)N2CCN(C(=O)c3ccco3)CC2)cc1 | x | x | x | -4.6%
